Compound activity from PubChem.
HCV inhibitor: qHTS Assay for Inhibitors of Hepatitis C Virus (HCV); Huh7.5.1 HCVcc-Cre infection, luciferase reporter, 44 h; Potency, µM (highest dose often 41.8 µM), most hits filed as inhibitors; actives 3.4% (n = 340,000)
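After 44 h co-culture of compound, cells and HCVcc-Cre (~0.5 moi), substrate is added for 15 min at room temperature and luciferase measured over 15 sec. Cells were seeded at 1,000/well and pre-cultured 4 h.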
Giardia FBPA inh: qHTS Assay for Inhibitors of Fructose-1,6-bisphosphate Aldolase from Giardia Lamblia; A8B2U2; purified Giardia FBPA; Potency, µM (titrated, usually from 59.6 µM), hits mostly inhibitors; actives 0.71% (n = 290,000); AID 2451, 2010; also: nearly all actives have a fitted effect of over 55% in size
Target sequence (A8B2U2 whole entry, looked up): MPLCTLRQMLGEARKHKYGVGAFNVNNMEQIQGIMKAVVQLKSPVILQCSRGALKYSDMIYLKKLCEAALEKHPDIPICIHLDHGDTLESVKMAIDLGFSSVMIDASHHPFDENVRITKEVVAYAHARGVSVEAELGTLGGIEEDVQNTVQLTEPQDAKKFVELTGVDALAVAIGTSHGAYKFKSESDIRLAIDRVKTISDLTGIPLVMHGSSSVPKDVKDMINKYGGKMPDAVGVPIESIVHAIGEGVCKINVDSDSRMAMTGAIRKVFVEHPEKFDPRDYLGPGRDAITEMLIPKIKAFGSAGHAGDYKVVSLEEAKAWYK
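40 nM FBPA preincubated 10 min at RT with compound (up to 57.5 uM final), then substrate plus GAPDH/TPI/NAD/arsenate coupling and diaphorase/resazurin added. Fluorescence read after 20 min at RT, 525/598 nm.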
Marburg entry inh: qHTS for inhibitors of binding or entry into cells for Marburg Virus; Marburg virus pseudotyped entry inhibition, cell reporter; Potency, µM (series often up to 37.8 µM), usual class: inhibitors; actives 1.8% (n = 300,000); AID 540276, 2011; calls by dose curve; tested in HEK293 cells
HCMV inh: qHTS Assay for inhibitors of the human cytomegalovirus (HCMV). actives 4.5% (n = 410,000). HFF cells, HCMV-luciferase reporter, 72 h; active compounds read low. activity change, negative = inhibition, % at 57.5 µM; in the data active = activity change below about -60%; inconclusive = no clear call, values can overlap the other calls; inactive = above about -39%
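Two-dose cell screen: HFF monolayers treated with compounds and infected with luciferase-expressing HCMV at 1 PFU/cell, 72 h at 37C, then lysed for luciferase measurement.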
FMDV antiviral: High Throughput Screening for Foot and Mouth Disease Virus Antivirals | actives 1.2% (n = 410,000) | Potency, µM (top dose mostly 57.9 µM), actives largely listed as inhibitors | FMDV antiviral cell-based qHTS; calls by dose curve; tested in HEK293T cells; also: read-out not given here; nearly all actives have a fitted effect of over 45% in size
LASV entry inh: qHTS for Inhibitors of binding or entry into cells for Lassa Virus | AID 540256, 2011 | Lassa virus pseudotype entry inhibition, cell reporter | Potency, µM (highest dose often 37.9 µM), usual class: inhibitors | actives 1.2% (n = 300,000); calls by dose curve; tested in HEK293 cells; also: nearly all actives have a fitted effect of over 50% in size
Hits are given with their value; n = inactive; u = inconclusive; x = no result shown; + = active, no number; [ ] = remark or other dose. Shown are actives, neighbours in structure and some others; about 8.3% of the full set was active somewhere. Unless noted, calls follow the shape of the dose curve; as a rule, active = well fitted curve in the direction sought with a large enough effect; inconclusive = small, poorly fitted or top-dose-only effect, or another doubt; inactive = no such curve, though single readings can be large; an effect the other way counts as inactive or inconclusive.

SMILES	HCV inhibitor	Giardia FBPA inh	Marburg entry inh	HCMV inh	FMDV antiviral	LASV entry inh
CC(C)n1c(=S)[nH]c2scc(-c3cccs3)c2c1=O	n	u	x	n	n	x
CC(=O)c1ccc(N2CCN(S(=O)(=O)c3ccc4c5c3CC(=O)N5CC(C)S4)CC2)cc1 (centres undefined)	u	u	x	x	14.1µM	x
CCOc1ccc(NC(=O)c2nc(S(=O)(=O)Cc3ccccc3F)ncc2Cl)cc1	x	x	u	-100	25µM	u
C[C@H]1Cc2c(-c3ccccc3)nc3c(c2CO1)CN(C(=O)c1cc(I)ccc1F)CC3	x	n[12.9 µM]	x	x	x	x
C/C(=N\Nc1nc(C)cc(-c2ccccc2)n1)c1ccc(C)o1	u	x	n	-63.3	u	u
Cc1ccc(C)c(NC(=S)NC(NC(=O)N(C)C)C(Cl)(Cl)Cl)c1 (centres undefined)	n	n	n	n	x	n
O=C(NN=Cc1ccc(O)c(O)c1)c1ccccc1	x	x	x	x	n	x
C=CCSc1nc2ccccc2n1C(=O)/C=C/c1cc(OC)c(OC)c(OC)c1	6.31µM	n	13µM	-110.5	8.91µM	9.2µM
COc1cc(C2c3c(oc4ccc(F)cc4c3=O)C(=O)N2Cc2ccc3c(c2)OCO3)ccc1O (centres undefined)	x	x	n	n	n	n
O=C(C1CCN(c2nnc(N3CCCC3=O)s2)CC1)N1CCN(c2cccc(C(F)(F)F)c2)CC1	u	n	x	-79	n	x
O=C(NCCc1csc(-c2ccccc2)n1)c1cccs1	u	n	x	n	n	x
CCn1c(-c2cccnc2)nc2cc(NC(=O)COC)cc(C(=O)N3CC[C@@H]4CCCC[C@H]4C3)c21	x	x	x	x	n	x
C=CCOC(=O)N[C@H](/C(C(=O)OC)=C(\C)NCc1ccccc1)c1ccc(Br)cc1	x	n	n	x	x	x
Cc1ccc(-c2cc(C(=O)N/N=C\c3cnn(C)c3C)c3ccccc3n2)cc1C	n	n	n	n	n	11.2µM
C=CCN1C=C/C(=C\C=C(C#N)C#N)c2ccccc21	10µM	n	n	n	n	n
COc1ccc(-c2cc(C(=O)N/N=C/c3cccnc3)c3ccccc3n2)cc1	n	x	u	u	n	10µM
C=CCNC(=S)NNC(=O)c1cccnc1	n	u	n	n	n	n
COc1ccc(-c2cn[nH]c2-c2ccc(OCc3ccccc3)cc2O)cc1	u	n	u	-71	n	3.5µM
CSc1ccc(OCC(=O)Nc2ccc(N3CCOCC3)c(Cl)c2)cc1	10µM	n	n	n	u	n
Cc1cccn2c(CNC3CCCc4ccccc43)c(C(=O)N3CCOCC3)nc12 (centres undefined)	n	n	x	n	n	x
CCc1ccc(-n2c(SCC(=O)c3ccc4c(c3)NC(=O)CO4)nc3ccccc3c2=O)cc1	u	n	n	n	n	u
Cc1nc(S/C(=C\c2ccc(OCc3ccccc3Cl)cc2)C(=O)O)n[nH]1	n	n	n	n	n	n
COc1ccc(-n2nc3c(N4CCC(C(=O)NCc5cccc(C)c5)CC4)nnc(C)c3c2C)cc1	u	x	x	-100	n	x
N#Cc1cnn(-c2nc(SCc3ccccc3)nc3sc4c(c23)CCCC4)c1N	n	n	n	-101	n	n
CCCCN(CCCC)CC1OCc2ccccc2CO1	n	n	u	n	n	u
SMILES	HCV inhibitor	Giardia FBPA inh	Marburg entry inh	HCMV inh	FMDV antiviral	LASV entry inh
COc1ccc(CNC(=O)CCCc2cn(C)c3ccccc23)c(OC)c1	x	x	x	u	n	n
FC(F)Oc1ccc(NC(=S)NCc2cccnc2)cc1	n	n	n	n	n	x
COc1cccc(Cn2c(=O)c(CCc3ccccc3)nc3cncnc32)c1	x	n	x	x	n	x
O=C(c1ccccc1)c1nn(-c2ccccc2)c(=O)cc1-c1ccccc1	x	x	x	x	n	x
CC(=O)CC1(OC(C)=O)C(=O)N(C)c2ccccc21 (centres undefined)	n	n	u	-64	n	n
Cc1cccc(N=C2NN=C(c3ccccc3F)CS2)c1C	u	n	u	n	n	n
Cc1ccc([N+](=O)[O-])cc1NC(=O)Nc1cccc(F)c1	u	n	x	-97	28µM	x
COc1ccccc1C1CC(c2ccc(Br)cc2)=NN1C(=O)c1cccnc1 (centres undefined)	u	n	n	n	32µM	u
Cc1cc(C(=O)CSc2nnc(-c3ccc4c(c3)OCO4)o2)c(C)n1-c1ccc(F)cc1	n	n	n	n	u	n
Cc1ccc(S(=O)(=O)Nc2ccc(-c3ccc(N4CCCCCC4)nn3)cc2)cc1C	x	x	x	n	n	n
COc1cc2c(cc1OC)CN(Cc1ccccc1)CC2	n	u	u	n	n	n
CCN(CC)S(=O)(=O)c1cc(NC(=O)CSc2nc3c(cc2C#N)C(=O)CC(C)(C)C3)ccc1C	u	n	u	-85.4	u	u
O=C1[C@H]2[C@H]3[C@H](O)[C@H](O)C/C(=N\OC[C@@H](O)COCc4ccco4)[C@H]3CC[C@H]2C(=O)N1C1CCCCC1	x	x	n	x	x	x
CN(C)CCN(Cc1ccccc1)S(=O)(=O)c1ccc(-c2cc(C(F)(F)F)on2)s1	x	x	x	-100	n	n
COc1ccc(N2CCN(C(=O)CCC(=O)N3CCOc4ccc(Cl)cc43)CC2)cc1	u	n	x	-98.7	n	x
CCCCOC(=O)c1ccc(NC(=S)NC(=O)c2c(Br)c(C)nn2C)cc1	u	u	u	-64	n	n
Cc1ccc2c(c1)C(=O)C(=O)N2CC1COc2ccccc2O1 (centres undefined)	n	n	u	-67	n	n
CCCCCCC1=Cc2cc(OC)c(OC)cc2C(C(C(C)=O)C(=O)OC)O1 (centres undefined)	x	n[12.9 µM]	x	x	x	x
CN1CCN(CCCNC(=O)c2ccc(Cn3c(=S)[nH]c4ccc(Br)cc4c3=O)cc2)CC1	7.9µM	n	u	n	n	n
CCCCCCCOc1ccc(OC(=O)c2ccncc2)cc1	u	n	u	-64	x	n
NS(=O)(=O)c1ccc(N/N=C/c2ccc(O)cc2O)c([N+](=O)[O-])c1	n	n	x	-78	n	x
CCOC(=O)CC(=O)Nc1ncnc2c1C(c1ccccc1)c1c(ccc3ccccc13)O2 (centres undefined)	x	x	x	n	u	x
COc1cccc(-c2c(C(=O)N/N=C(\C)c3cccs3)nnn2-c2nonc2N)c1	u	n	x	+	n	x
COc1ccc(-c2csc(-c3cccnc3)n2)cc1C	u	n	n	-103.1	n	n
COC(=O)c1cc(CSc2nc3ccc(C)cc3[nH]2)oc1C	u	n	u	u	u	n
SMILES	HCV inhibitor	Giardia FBPA inh	Marburg entry inh	HCMV inh	FMDV antiviral	LASV entry inh
CCOC(=O)c1nnc(-c2ccccc2)nc1Oc1ccc(Cl)cc1	n	n	n	n	16µM	n
O=C(COCc1cc(-c2ccc(F)cc2)on1)Nc1cccc(C(F)(F)F)c1	x	x	n	n	n	n
COc1cc(C)c(Cl)cc1S(=O)(=O)NCc1ccncc1	n	n	n	x	x	x
Cc1ccc(C)c(CN2C[C@H](Sc3ccccn3)C[C@H]2C(=O)Nc2ccc3sc(C)nc3c2)c1	x	x	x	x	n	x
O=[N+]([O-])c1cccc(COc2ccc(CO)cc2)c1	x	x	u	n	x	x
O=c1c(Cl)c(Cl)cnn1Cc1nnc(-c2ccc(Cl)cc2)o1	10µM	n	u	u	u	u
COc1ccc(C(=O)CSc2ccc(-c3ccccc3)nn2)cc1	n	n	n	n	n	n
